Experimental data: PubChem BioAssay (NCI)
About 83,000 compounds went through this panel and 20% of them were active in at least one assay; those are over-represented in the sample as a whole.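 Percent growth is the endpoint: 0 to 100 indicates growth inhibition (40 means 60% inhibition), 0 means no net growth, and negative values indicate cell death.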 Calls of active or inactive are those of the source.

test system: TK-10 renal; assay: NCI-60 one-dose screen, 48 h (100 = growth as untreated, 0 = no growth, -100 = all killed); conditions: 10 µM
Method: Growth inhibition of the TK-10 human tumor cell line is measured as a screen for anti-cancer activity. Cells are grown in 96 well plates and exposed to the test compound for 48 hours. Compounds are tested at a single concentration, which is 10^-5 M for most compounds. The reported endpoint is percent growth (GI% or GIPRCNT), where numbers from 0 - 100% represent growth inhibition, and numbers from -100% - 0 represent cell death. For example, a value of 40 represents 60% growth inhibition. A value of 0 means no net growth occurred over the course of the experiment. A value of -40 indicates 40% of cells at the beginning of the experiment died by the end of the experiment. A value of -100 means all cells are dead at the end of the experiment.
NCI-60 Human Tumor Cell Lines Screen was performed using the standard one-dose NCI protocol, which is described in more detail at https://dtp.cancer.gov/discovery_development/nci-60/default.htm.
Compounds with GIPRCNT values below 10 were considered active. Activity score was based on GIPRCNT using the following formula: […]
Score is 0 for GIPRCNT values of 100 or above, 50 for GIPRCNT values of 0, and 100 for GIPRCNT values of -100.

Structure (SMILES)	growth
CC(C)CCSc1nc(NC2CC2)c(C#N)c(-c2ccc(C(C)C)cc2)n1	99.4% (inactive)
COc1ccc(Nc2nc(N)n(Cc3cccc(Br)c3)n2)cc1	24.9% (inactive)
N#Cc1ccc(-c2nn(-c3ccc(C(=O)O)cc3)cc2CNc2cc(Cl)cc(C(F)(F)F)c2)cc1	63.5% (inactive)
CCCn1c(=O)c2[nH]c(-c3ccc(OCc4nc5ccc(F)cc5[nH]4)cc3)nc2n(CCC)c1=O	-3.59% (active)
CN1CCN(c2ccc(Nc3nc(NCCCNC(=O)c4ccccc4)c4sccc4n3)cc2)CC1	117% (inactive)
O=C(Cc1ccc2c(c1)CN(C1CCC(=O)NC1=O)C2=O)NCc1cccc2ccccc12 (stereo not given)	18% (inactive)
O=C(c1ccc(O)cc1)C1[C@H](c2ccccc2Br)[C@@H](c2ccccc2)NC12C(=O)Nc1ccc(Cl)cc12 (stereo not given in full)	7.92% (active)
COc1cccc2nc(Nc3ccc(F)c(NC(=O)c4ccc(CN5CCN(C)CC5)c(C(F)(F)F)c4)c3)ccc12	50.3% (inactive)
Cc1ccc(NC(=O)NCn2c(=O)[nH]c3ccccc3c2=O)cc1	72.5% (inactive)
CN1CCN(c2ccc(C(=O)/C=C/c3cc(Br)ccc3F)cc2)CC1	88.6% (inactive)
Cc1ccc(-c2cc(-c3cc4ccccc4nc3Cl)[nH]c(=S)n2)cc1	107% (inactive)
C=C[C@@]12CN3CC[C@]1(O)[C@@](C(=O)OC)(CO2)c1[nH]c2ccccc2c1C3	97% (inactive)
CCCCCc1ccc(S(=O)(=O)N(C(C)=O)c2cc(-c3csc(N(C)C(C)=O)n3)ccc2N2CCN(C)CC2)cc1	76.7% (inactive)
O=C(c1ccc(Cl)cc1)C1[C@H](c2ccc(Br)cc2)[C@@H](c2ccccc2)NC12C(=O)Nc1ccccc12 (stereo not given in full)	14.5% (inactive)
COc1cc(NC(=O)CSc2nnc(-c3ccc4nc(-c5ccc(Cl)cc5)[nH]c4c3)o2)cc(OC)c1OC	116% (inactive)
NS(=O)(=O)c1ccc(N=Nc2c(O)n(CC(=O)Nc3ccccc3Br)c3ccccc23)cc1	63.3% (inactive)
COc1ccc(C(=O)Nc2sc3c(c2C#N)CCC(=O)C3)cc1C(F)(F)F	15.1% (inactive)
COc1ccc2[nH]cc(/C=N/Nc3cccc(Cl)n3)c2c1	91.1% (inactive)
O=c1nc(-c2ccccc2)cc(-c2cc3ccccc3nc2Cl)[nH]1	87.7% (inactive)
CCOC(=O)N/C(=C1/OCCN1C)[P+](c1ccccc1)(c1ccccc1)c1ccccc1	92.1% (inactive)

Structure (SMILES)	growth
COc1cccc(C(N)=Nc2ccc(OCCCCCCn3cncn3)cc2)c1	64.3% (inactive)
COc1ccc(CN2[C@@H](C(=O)NCc3ccc(C(=O)NO)cc3)Cc3c([nH]c4ccccc34)[C@@H]2C2CC2)cc1	8.46% (active)
NS(=O)(=O)c1ccc(NC(=O)CSc2ccc(-c3ccc(Cl)cc3)nn2)c(Br)c1	94.6% (inactive)
O=c1cc(-c2ccccc2)oc2cc(OCCCNCc3ccccc3)cc(O)c12	37.3% (inactive)
CCN1CCN(c2ccc(NC(=O)Nc3ccc(-c4cc(C(=O)NC)c5ncccc5n4)cc3)cc2C(F)(F)F)CC1	-98.9% (active)
O=c1[nH]c2ccccc2cc1CSc1ccc(Nc2nccc(-c3ccc4ccccc4c3)n2)cc1	78.8% (inactive)
COc1cccc(/C=N/NC(=O)c2ccc3nc(-c4ccc(Cl)cc4)[nH]c3c2)c1O	-11.1% (active)
O=C(N/C(=C1/OCCN1Cc1ccccc1)[P+](c1ccccc1)(c1ccccc1)c1ccccc1)c1ccccc1	26.1% (inactive)
COc1cccc(-c2nn(-c3ccccc3)cc2-c2ccnc(NCCCNC(=O)Nc3ccc(F)cc3)c2)c1	49.8% (inactive)
O=C1NC(=NC2CCCCCC2)N/C1=C\c1ccc2ncoc2c1	43.8% (inactive)
CC(C)NC(=O)c1cc(-c2ccc(NC(=O)Nc3ccc(N4CCN(C)CC4)c(C(F)(F)F)c3)cc2)nc2cccnc12	-93.6% (active)
CCCn1c(O)c(N=Nc2nc(-c3cc4ccccc4oc3=O)cs2)c2cc(Br)ccc21	125% (inactive)
CC(=O)C1=C(C)NC(SCC(=O)Nc2ccc(S(=O)(=O)Nc3cc(C)on3)cc2)=NC1c1ccccc1 (stereo not given)	112% (inactive)
COc1ccc(NC(=O)Nc2ccc(OCC(=O)N=Nc3c(O)[nH]c4ccc([N+](=O)[O-])cc34)cc2)cc1	113% (inactive)
Cc1cccc(NC(=O)CSc2nc3ccc(F)cc3c(=O)n2-c2ccc(Cl)cc2)c1C	108% (inactive)
COc1ccc(N2N=C(c3ccc4c(c3)OCCO4)CC2c2cccc(NC(=O)CCCNS(=O)(=O)c3ccc(F)cc3)c2)cc1 (stereo not given)	78.2% (inactive)
O=c1c2ccccc2nc(COc2ccccc2)n1/N=C/c1ccc(N2CCOCC2)cc1	81.6% (inactive)
O=C(NCCCCC(c1ccc(F)cc1)c1ccc(F)cc1)NCCCc1cccnc1	46.2% (inactive)
CN1CCO/C1=C(/NC(=O)c1ccc(Cl)cc1)[P+](c1ccccc1)(c1ccccc1)c1ccccc1	99.6% (inactive)
COc1ccc2[nH]c(=O)c(CSc3nccc(-c4ccc(Cl)cc4)n3)cc2c1	19.6% (inactive)
